Source: PubChem BioAssay AID463173 (ICCB-Longwood Screening Facility, Harvard Medical School, 2010)
The campaign covered roughly 52,000 compounds. About 4,300 (8.3%) were called active. Only a selection was taken, and actives are over-represented in it overall. Unmarked numbers belong to inactive results. No stated cut-off is given here; in the data, active means survival mostly below about 52% (no sharp cut-off); inactive means mostly above about 56%.

tested on: DeltatarO mutant; assay: growth inhibition of S. aureus wild type versus tarO mutant, primary screen, teichoic acid synthesis inhibitors, RN4220, OD600 (AID 463173); settings: OD600, 18 h, active compounds read low, screened at 18.75 µg/mL (by protocol)

| SMILES | survival |
| --- | --- |
| COc1cc(NC(=O)c2cc(-c3ccc(Cl)c(Cl)c3)on2)cc(OC)c1OC | 111% |
| Cc1ccccc1C(=O)Nc1c(C(=O)Nc2cccc(F)c2)oc2ccccc12 | 46% (active) |
| Cc1cccc(C)c1OCC(=O)Nc1nonc1-c1ccc(Br)cc1 | 41% (active) |
| Cc1ccc(-n2ncc(C(=O)NCCCN3CCN(c4cccc(Cl)c4)CC3)c2-n2cccc2)cc1 | 75% |
| Cn1nc(C(=O)N2CCN(c3ccccc3)CC2)c2c1-c1ccccc1S(=O)(=O)C2 | 51% |
| COc1ccccc1CCNC(=O)C1CCN(c2nc3ccccc3nc2C(F)(F)F)CC1 | 117% |
| COc1ccc2nc(NC(=O)c3nc(S(=O)(=O)Cc4cccc(C)c4)ncc3Cl)sc2c1 | 49% |
| COc1ccc(N2CCN(C(=O)c3ccc(NC(=O)c4nsc5ccccc45)cc3)CC2)cc1 | 84% |
| CCCOC(=O)c1cccc(Nc2nc(C(=O)OCC)nc3ccccc23)c1 | 20% (active) |
| CCc1ccc2oc(-c3ccc(C)c(NC(=O)/C=C/c4ccco4)c3)nc2c1 | 83% |
| CCN(CC)C(=O)CSc1nc2ccccc2c(=O)n1Cc1ccco1 | 77% |
| O=C1CSC(=S)N1C1CCS(=O)(=O)C1 (stereo unspecified) | 97% |
| CCN1CCN(c2ccc(NC(=O)COc3ccccc3)cc2)CC1 | 106% |
| CCOC(=O)c1ccc(NC(=O)Nc2cc3c(cc2N2CCCC2)n(C)c(=O)n3C)cc1 | 82% |
| O=c1oc2c(F)cc(F)cc2cc1S(=O)(=O)c1ccc(F)cc1 | 60% |
| CCC(CC)c1nn2c(=O)cc(COc3ccc(NC(=O)c4ccccc4C)cc3)nc2s1 | 81% |
| CCOc1ccc(NS(=O)(=O)c2ccc3c4c(cccc24)C(=O)N3)cc1 | 83% |
| CCCCc1ccc(NC(=O)CSc2nc3ccccc3nc2N2CCOCC2)cc1 | 30% (active) |
| CN(C)S(=O)(=O)N(CC(=O)NCCSc1ccc(Cl)cc1)c1ccccc1 | 50% |
| CCn1c(=O)c2cc(C(=O)N3CCN(c4cccc(OC)c4)CC3)sc2c2ccccc21 | 53% (active) |
| CCC1CN(C(=O)N2CCC(C(=O)N3CCN(c4ccccc4F)CC3)CC2)c2ccccc2O1 (stereo unspecified) | 97% |

| SMILES | survival |
| --- | --- |
| Cc1ccc(NS(=O)(=O)c2ccc3c(c2)N(C)C(=O)CC(=O)N3C)cc1Cl | 72% |
| CCOc1ccc(NC(=O)c2ccc3[nH]c(C)cc(=O)c3c2)cc1 | 79% |
| O=C(NC1CCCCC1)N1CCN(c2ccccn2)CC1 | 94% |
| CCN(C(=O)Cn1ncc2c1-c1cc(C)ccc1OC2)c1cc(Cl)ccc1OC | 31% (active) |
| CS(=O)(=O)Nc1ccccc1C(=O)O | 81% |
| Cc1ccc2cccc(NC(=O)c3cccc4ccccc34)c2n1 | -2% (active) |
| Cc1cc2c(cc1NC(=O)c1ccccc1Cl)n(C)c(=O)c(=O)n2C | 79% |
| CCCc1nc2ccccc2n2c(-c3cccc(C)c3)c3c(=O)n(C)c(=O)n(C)c3c12 | 67% |
| COc1ccc(NC(=O)N(C(C)C)C2CCN(C(C)=O)CC2)c(OC)c1 | -2% (active) |
| CCCn1c2ccccc2c2cnn(CC(=O)NCCc3ccc(OCC)c(OCC)c3)c(=O)c21 | 92% |
| CCOc1ccccc1NS(=O)(=O)c1ccc(N2CCCCS2(=O)=O)cc1 | 97% |
| COc1ccccc1-n1c(=O)c2c3c(sc2n(Cc2ccccc2F)c1=O)CN(C(C)=O)CC3 | 120% |
| COc1ccccc1CCNC(=O)Cc1c(C)c2cc3c(C(C)(C)C)coc3c(C)c2oc1=O | 101% |
| CCOc1ccc(-c2cccc(NS(=O)(=O)c3ccc(F)cc3F)c2)nn1 | 77% |
| Cc1cc(Nc2cccc(C(F)(F)F)c2)ncn1 | 54% |
| Cc1cccc(N2CCN(C(=O)Cn3cnc4sc(C)c(S(=O)(=O)N5CCN(c6ncccn6)CC5)c4c3=O)CC2C)c1 (stereo unspecified) | 67% (active) |
| Cc1ccc(CNC(=O)Cn2c(-c3cccs3)cc3cc(Cl)ccc32)cc1 | 79% |
| Cn1nc(CC(=O)Nc2ccc(N3CCN(C(=O)OC(C)(C)C)CC3)cc2)c2ccccc2c1=O | 84% |
| Cc1cccc(OCC(=O)N(Cc2cccs2)c2ccc(Cl)cc2)c1C | 61% |
| CCCCNC(=O)C(CC)Sc1nnc(-c2ccc(F)cc2)c(-c2ccc(F)cc2)n1 (stereo unspecified) | 83% |
| O=C(Nc1c(C(=O)Nc2cccc(C(F)(F)F)c2)oc2ccccc12)c1cc(=O)c2ccccc2o1 | 78% |

| SMILES | survival |
| --- | --- |
| O=C(COc1ccc(Br)cc1)N/N=C1\SCC(=O)N1c1ccc(F)cc1 | 95% |
| CNc1nc(OCC#N)nc(N2CCCCC2)n1 | 110% |
| CCOc1ccc(NS(=O)(=O)c2ccc(-c3cc(C)no3)s2)cc1 | 87% |
| Cc1ccc(CN(Cc2ccco2)C(=O)c2oc3c(C)c(C)ccc3c2C)cc1 | 50% |
| CCN(C(=O)Cn1c(SCC(=O)NCc2ccccc2)nc2ccccc21)c1cccc(C)c1 | 65% |
| Cc1ccc(CNC(=O)CCC(=O)N2CC(C)Sc3ccccc32)cc1 (stereo unspecified) | 45% (active) |
| CC(C)c1ccc(OCC(=O)N(Cc2cccs2)C2CCS(=O)(=O)C2)cc1 (stereo unspecified) | 51% (active) |
| COC(=O)c1scc(-c2ccc(C)cc2)c1S(=O)(=O)Nc1cccc(Cl)c1C | 101% |
| O=C(Cn1c(CC(=O)N2CCCC2)nc2ccccc21)NCc1ccccc1 | 64% (active) |
| Cc1ccc(C(=O)N2CCC(c3c[nH]c4ccccc34)(c3c[nH]c4ccccc34)CC2)cc1 | 87% |
| COc1cc(Br)c(/C=C(\C#N)c2nc3ccccc3[nH]2)cc1OC | 110% |
| CCCC12CN3CC(CCC)(CN(C1)C3c1c(C)[nH]c(=O)[nH]c1=O)C2=O (stereo unspecified) | 109% |
| Cc1cc(C)c2c(n1)nn1c(C)c(CCC(=O)NCc3ccc(Cl)cc3)c(C)nc21 | 80% |
| Cc1cccc(C(=O)Nc2ccc(S(=O)(=O)N3CCC(c4nc5ccccc5s4)CC3)cc2)c1 | 40% (active) |
| CCOC(=O)C1CCN(C(=O)CSc2n[nH]c(-c3ccccc3)n2)CC1 | 97% |
| COc1cccc(-c2cc(C(=O)Nc3ccc(OC)cc3OC)no2)c1 | 56% |
| COc1ccc(OC)c(CCNC(=O)c2ccc3[nH]c(C)c(C)c3c2)c1 | 107% |
| CC(C)Oc1ccc(C(=O)N(Cc2ccc(N(C)C)cc2)Cc2ccco2)cc1 | 59% |
| CC(=O)c1cccc(NC(=O)c2ccc(-n3c(C)nnc3C)cc2)c1 | 70% |
